{
  "source": "PubChem BioAssay (NCATS)",
  "note": "Records with an inconclusive call do not appear. A call without a number means that no potency is given here. Active and inactive are the calls of the source. The call rests on the fitted dose curve; in most records, active means well fitted inhibition curve with a large enough effect; inconclusive means small, poorly fitted or top-dose-only effect; inactive means flat fitted curve, though single readings scatter. Potency means the concentration at half of the fitted maximal effect.",
  "data": [
    {"test_system": "WaGa", "assay": "qHTS assay to identify novel small-molecules to repurpose for Merkel cell carcinoma treatment (AID 1296009); further: nearly all actives have a fitted effect of over 60% in size", "details": "MCC and control cell lines, CellTiter-Glo viability, 72 h; series mostly up to 46 µM", "method_in_brief": "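Luminescence from CellTiter-Glo, read 10 min after addition at room temperature, reported viability following a 72 hr, 37 degree celsius treatment with NPC or MIPE compounds in titration; values normalized to plate controls.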", "values": [
      {"smiles": "CCCn1c(=O)c2[nH]c(C34CC5CC3C[C@@H](C5)C4)nc2n(CCC)c1=O", "Potency": "inactive"},
      {"smiles": "Cc1cc(C=c2sc3nc4ccccc4n3c2=O)c(C)n1-c1ccccc1", "Potency": "inactive"},
      {"smiles": "Cc1ccccc1C(C(=O)NC1CCCC1)N(C(=O)Cn1cnc2ccccc21)c1cccc(F)c1", "note": "(centres undefined)", "Potency": "inactive"},
      {"smiles": "CCN(c1ccccc1)c1cc(NC)[n+](C)c(C)n1", "Potency": "inactive"},
      {"smiles": "O=C(O)[C@@H](c1ccc(OCc2ccc3ccccc3n2)cc1)C1CCCC1", "Potency": "inactive"},
      {"smiles": "Cn1c(=O)c(F)c(Nc2ccc(I)cc2F)c2c(=O)n(C[C@@H](O)CO)cnc21", "Potency": "inactive"},
      {"smiles": "NC(=O)c1ccc(-c2nc(-c3ccc4c(c3)OCO4)c(-c3ccccn3)[nH]2)cc1", "Potency": "inactive"},
      {"smiles": "CCOc1cc(N2CCC(O)CC2)ccc1Nc1ncc2c(n1)N(C)c1ccccc1C(=O)N2C", "Potency": "3.72 µM (active)"},
      {"smiles": "C[C@]1(c2nc3c(C(N)=O)cccc3[nH]2)CCCN1", "Potency": "inactive"},
      {"smiles": "CC(C=CC1=C(C)CCCC1(C)C)=CC=CC(C)=CC(=O)O", "Potency": "inactive"},
      {"smiles": "CCn1c(-c2nonc2N)nc2c(C#CC(C)(C)O)ncc(OC[C@H]3CCCNC3)c21", "Potency": "inactive"},
      {"smiles": "O=C1[C@H](Cc2ccc(O)cc2)N2C(=O)CCN(C(=O)NCc3ccccc3)[C@H]2CN1Cc1cccc2ccccc12", "Potency": "13.2 µM (active)"},
      {"smiles": "NC(=O)c1ccc(-c2nc(-c3ccc4c(c3)OCCO4)c(-c3ccccn3)[nH]2)cc1", "Potency": "inactive"},
      {"smiles": "Fc1ccc(Cl)cc1-c1nc(Nc2ccncc2)c2nccnc2n1", "Potency": "inactive"},
      {"smiles": "COc1ccc(C2=N[C@H](c3ccc(Cl)cc3)[C@H](c3ccc(Cl)cc3)N2C(=O)N2CCNC(=O)C2)c(OC(C)C)c1", "Potency": "2.96 µM (active)"},
      {"smiles": "Cc1cc(-c2ccc(CC(=O)Nc3ccc(-c4cccnc4)cc3)cc2)ccn1", "Potency": "inactive"},
      {"smiles": "CCC(C)N(C)C(=O)c1cc2ccccc2c(-c2ccccc2Cl)n1", "note": "(centres undefined)", "Potency": "inactive"},
      {"smiles": "O=C(C=Cc1ccc(/C=C/C(=O)Nc2ccc(C3=NCCN3)cc2)cc1)Nc1ccc(C2=NCCN2)cc1", "Potency": "inactive"},
      {"smiles": "COc1ccc(-c2c(-c3ccc(O)cc3O)n[nH]c2C)cc1", "Potency": "inactive"},
      {"smiles": "C[C@]12CC[C@H](O)CC1=CC[C@@H]1[C@H]2CC[C@]2(C)C(c3cccnc3)=CC[C@H]12", "Potency": "inactive"},
      {"smiles": "CCOC(=O)N[C@@H]1CC[C@@H]2[C@@H](C1)C[C@H]1C(=O)O[C@H](C)[C@H]1[C@@H]2C=Cc1ccc(-c2cccc(F)c2)cn1", "Potency": "inactive"},
      {"smiles": "NC(=O)C1CCCc2c1[nH]c1ccc(Cl)cc21", "note": "(centres undefined)", "Potency": "inactive"},
      {"smiles": "NC(=O)c1ccc(I)c([N+](=O)[O-])c1", "Potency": "inactive"},
      {"smiles": "Cc1cccc(-c2[nH]c(C(C)(C)C)nc2-c2ccc3nccnc3c2)n1", "Potency": "2.64 µM (active)"},
      {"smiles": "CCCCCCCc1ccc(CCc2cccc(O)c2C(=O)O)cc1", "Potency": "inactive"},
      {"smiles": "COc1ccc(-c2oc3cc(OC)ccc3c2C(=O)c2ccc(C#N)cc2)cc1", "Potency": "inactive"},
      {"smiles": "COCCNCCCn1c(C(=O)CF)c(-c2ccc(C)cc2)c2c(N)ncnc21", "Potency": "inactive"},
      {"smiles": "Cc1c(CCOc2ccc(C(=O)O)cc2)c2cc(Cl)ccc2n1C(c1ccccc1)c1ccccc1", "Potency": "inactive"},
      {"smiles": "CCOc1cc(C=C2C(=O)N(c3ccccc3)N=C2C)cc(Cl)c1OCC(=O)OC", "Potency": "inactive"},
      {"smiles": "Nc1ncnc2nc(-c3ccc(N4CCOCC4)nc3)cc(-c3cccc(Br)c3)c12", "Potency": "inactive"},
      {"smiles": "Nc1nccc(-c2ccc3noc(-c4ccc(Cl)cc4)c3c2)n1", "Potency": "inactive"},
      {"smiles": "Cc1c(CN2CCN(C(=O)C(C)C)CC2)sc2c(N3CCOCC3)nc(-c3cnc(N)nc3)nc12", "Potency": "inactive"},
      {"smiles": "Nc1cccc(S(=O)(=O)N2CCCN(S(=O)(=O)c3ccc4c(c3)OCCO4)CC2)c1", "Potency": "inactive"},
      {"smiles": "CS(=O)(=O)Oc1ccc2c(NC(N)=O)c(C(=O)c3ccc(Cl)cc3Cl)oc2c1", "Potency": "0.833 µM (active)"},
      {"smiles": "c1ccc(-c2nn3c(c2-c2ccnc4cc(OCCN5CCOCC5)ccc24)CCC3)nc1", "Potency": "14.8 µM (active)"},
      {"smiles": "COc1ccccc1-c1cccc(-c2c(O)c3cc(C#N)c(Cl)cc3[nH]c2=O)c1", "Potency": "inactive"},
      {"smiles": "CC(C)C[C@H](NC(=O)[C@@H](O)[C@H](N)Cc1ccccc1)C(=O)O", "Potency": "inactive"},
      {"smiles": "CC(C)(C)OC(=O)CN(Cc1ccc(Cl)cc1)Cc1ccc([N+](=O)[O-])s1", "Potency": "inactive"},
      {"smiles": "COc1ccc([C@@H]2CC(=O)c3c(O)cc(O[C@@H]4O[C@H](CO[C@@H]5O[C@@H](C)[C@H](O)[C@@H](O)[C@@H]5O)[C@@H](O)[C@H](O)[C@@H]4O)cc3O2)cc1O", "Potency": "inactive"}
    ]}
  ]
}
